MbtI inh: blocks the Mycobacterium tuberculosis siderophore enzyme MbtI. P9WFX0. purified MbtI enzyme, fluorescence intensity read-out. inhibition, % (concentration not given with the values). 100,000 tested, 0.89% active. AID 493033; in the data active means inhibition mostly above about 56%, no sharp cut-off; inactive means mostly below about 77%
MenB inh: inhibitors of Mycobacterium tuberculosis MenB enzyme; P9WNP5; MenB enzyme assay, absorbance read-out; inhibition, % (no concentration beside the values); 100,000 tested, 0.43% active; in the data active means inhibition above about 21%, passing the limit was not always enough
AID504770: E. coli YBA685 growth inhibition, screen for V. cholerae RctB inhibitors. AID 504770. E. coli YBA685 rctB-dependent plasmid, OD600 growth, 3 h; active compounds read low. 130,000 tested, 0.27% active. z-score (concentration not given with the values); in the data active means z-score below about -2, passing the limit was not always enough
PV pol inh: poliovirus RNA polymerase inhibition | P03300 | poliovirus polymerase elongation, fluorescence polarization; active compounds read low | % elongation, % (compound at 16.7 µg/mL) | 150,000 tested, 0.66% active | AID 588519; in the data active means % elongation below about 90%
Target sequence (P03300 1749-2209 limits assumed): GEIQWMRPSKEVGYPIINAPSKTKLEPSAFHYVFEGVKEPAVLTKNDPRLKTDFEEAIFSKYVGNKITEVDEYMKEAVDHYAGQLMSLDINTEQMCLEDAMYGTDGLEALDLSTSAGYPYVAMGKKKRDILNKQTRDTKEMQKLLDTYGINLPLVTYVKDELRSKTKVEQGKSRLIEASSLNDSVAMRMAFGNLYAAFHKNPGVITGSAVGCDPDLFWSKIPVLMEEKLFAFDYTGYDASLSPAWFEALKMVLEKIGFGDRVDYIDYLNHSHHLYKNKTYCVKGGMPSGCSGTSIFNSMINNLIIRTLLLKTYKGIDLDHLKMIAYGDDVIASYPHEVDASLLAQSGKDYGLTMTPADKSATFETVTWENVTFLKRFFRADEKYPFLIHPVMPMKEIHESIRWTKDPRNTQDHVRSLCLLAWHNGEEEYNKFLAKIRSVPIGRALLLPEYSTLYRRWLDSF
An asterisk follows results filed as active; i = inactive; . = no result given; ! = repeats disagree. Hits are enriched below; roughly 1.4% of the tested compounds scored in any of these assays.

SMILES	MbtI inh	MenB inh	AID504770	PV pol inh
CC(=O)C1=C(c2ccc(Cl)c(Cl)c2)N(C(C)=O)n2cnnc2S1	.	.	.	86*
S=C=NCCc1ccccc1	65*	-23	-0.9	89*
Clc1nc(Cl)nc(NNc2nc(Cl)nc(Cl)n2)n1	-10	34*	0.2	100
Cc1nc(Cc2nnc(SCc3cn4cccc(C)c4n3)o2)cs1	1	6	-0.5	100
NC(=O)/C=C/C(=O)Nc1ccc2c(c1)OCO2	101*	0	-1.3	101
COC(=O)/C=C/S(=O)(=O)c1ccc(Br)cc1	100*	-11	-2.8*	104
Cn1ncc(C(C#N)c2nc3ccccc3s2)c(Cl)c1=O (stereo not drawn)	57*	-266	-0.75	140
Cc1ccc(CC(=O)Nc2ccc3c(c2)N(C)C(=O)c2ccccc2S3)cc1	.	.	.	70*
Cc1ccc(-c2csc(Nc3ccc(C(=O)O)cc3)n2)c(C)c1	.	-20	0.3	90*
CC(=O)OCC(=O)[C@@]1(O)CCC2C3CCC4=CC(=O)C=CC4(C)C3C(=O)CC21C (stereo partly drawn)	-1	-24	-1.9	101
S=C(Nc1ccc(Cl)cc1)NN1CCOCC1	-7	-18	2	105
CCOC(=O)c1ccc(NC(=O)NC(C)c2ccc3c(c2)OCO3)cc1 (stereo not drawn)	15	-8	-0.45	104
CN(C)Cc1ccc2ccc3cccc4ccc1c2c34	i	.	-0.3	101
NC(=O)C1CCN(c2nc(C3CC3)nc3c2nnn3Cc2ccccc2Cl)CC1	7	52*	2.5	102
NC(=O)c1c(NC(=O)/C=C/c2cccs2)sc2c1CCCC2	53*	-43	-0.15	99
O=C1c2cccc3c(N4CCCCC4)ccc(c23)C(=O)N1c1ccccn1	-2	36*	-0.25	78
CC1CCN(S(=O)(=O)c2ccc(C(=O)NCc3ccco3)cc2)CC1	.	-14	-0.3	89*
CC(=O)N1CCCCC1c1cccnc1.O=[N+]([O-])O.[Ag] (stereo not drawn)	.	-36	-5.5*	60*
Cc1ccc(C(=O)C2=C(O)C(=O)N(CCc3ccccc3)C2c2ccncc2)o1 (stereo not drawn)	-6	-14	0.15	99
CCn1c(Cc2nnc(SCC(=O)c3ccc(F)cc3)n2CC)nnc1SCC(=O)c1ccc(F)cc1	-10	-34	0.2	103
Cc1csc(Nc2ccc(Cl)cc2)n1	63*	-13	-1.1	98
NNC(=O)Cc1nn2c(C3CCCCC3)nnc2s1	70*	-20	2.2	99
CC(C)(C)NC(=O)CCSc1nnc(-c2ccccc2)o1	-6	9	-0.3	102
CCN1CCCC1CNC(=O)Nc1cn(CC(C)C)c(=O)c2ccccc12 (stereo not drawn)	-28	-10	-0.3	100
Cc1nnc(SCc2ccc(C#N)cc2)n1C1CC1	-6	-7	-0.75	99
SMILES	MbtI inh	MenB inh	AID504770	PV pol inh
O=C(COC(=O)/C=C/c1ccccc1)Nc1c(F)cccc1F	0	.	0.3	104
CC(NCCC(=O)O)c1ccccc1 (stereo not drawn)	-3	34*	1.6	99
CN(C)C1CCS(=O)(=O)C1 (stereo not drawn)	-13	-36	-0.55	102
N#CSCC(=O)c1ccccc1	.	.	-3.6*	.
COc1ccc2c(c1)CCc1sc(/N=C/c3ccc(C)cc3)nc1-2	18	-17	1.1	101
O=c1c(-c2ccccc2)nnc2c3ccccc3ncn12	2	-13	0.55	104
COC(=O)c1c(-c2cccs2)csc1NC(=O)CN1CCOCC1	-22	-19	-0.85	99
c1ccc2oc(SCCSc3nc4ccccc4o3)nc2c1	.	-1	0	106
c1c(SSc2cn3c(n2)CCC3)nc2n1CCC2	93*	-45	-0.55	99
N#Cc1ccc(NC(=O)CNCC2CCCCC2)cc1	-1	0	0.85	101
COc1cc2cc3c4c(cc(OC)c(OC)c4c2cc1OC)CCN3C	.	1	0	18*
O=S(=O)(NCc1csc(-c2cccs2)n1)c1ccccc1	.	.	0	.
Cc1cc(O)c(C=O)c2c1C(=O)Oc1c(C)c(O)c3c(c1O2)C(O)OC3=O (stereo not drawn)	-33	7	0.25	66*
CCOC(=O)c1c(NC(=O)c2ccc(Br)cc2)sc2c1CCCC2	.	.	.	87*
CC1S/C(=N/N=C/c2ccccc2)NC1=O (stereo not drawn)	-2	-15	2.1	106
Cc1cccc(NC(=O)CN(CC2CCCO2)C(=O)c2cc(-c3ccco3)nc3ccccc23)c1C (stereo not drawn)	103	-7	-0.8	1.0*
CCCCN(Cc1ccccc1)C(=O)C1CCN(Cc2cccc(O)c2)CC1	.	-3	-0.4	103
CCNC(=O)CCOc1cccc(C)c1	0	2	-0.05	52*
COc1ccc(-c2sc(C(=O)O)cc2C)cc1	90	11	0.65	102
Oc1ccccc1C=Nc1cc(C(F)(F)F)ccc1Cl	.	.	0.1	.
CC1(C)Cc2[nH]c(=S)c(C#N)cc2CO1	92	-85	1.1	101
COc1ccc(CN2CCN(Cc3cccc4ccccc34)CC2)cc1	.	-3	0.85	107
N#Cc1ccc(S(=O)(=O)N2CCNCC2)cc1	-3	27*	-0.1	102
COc1ccccc1OCCn1cc(/C=C2/SC(=S)NC2=O)c2ccccc21	59*	-94	0.5	98
O=C(O)c1ccc(=O)n(CCOc2ccccc2)n1	-4	-11	-1.3	104
SMILES	MbtI inh	MenB inh	AID504770	PV pol inh
COC(=O)c1sc(NC(=O)C(F)(F)F)c(C(=O)OC)c1C	17	0	-0.55	104
CCN(CC)C(=O)CN1CCC(c2nc3ccccc3[nH]2)CC1	-5	-20	-1.6	104
C=CCNC(=O)CN1CCC(C(O)(c2ccccc2)c2ccccc2)CC1	-4	-18	-0.2	103
COc1ccc(N2CCN(S(C)(=O)=O)CC2)cc1	-2	40*	0.6	101
CN(Cc1coc(-c2ccccc2)n1)Cc1coc(-c2ccccc2)n1	-4	-23	-0.3	100
Cc1sc2nc[nH]c(=S)c2c1C	57*!	-65	-0.8	100
COc1ccc(C(=O)NCc2cn3ccc(C)cc3n2)cc1	.	.	.	107
Nn1c(SCC(=O)NCc2ccc3c(c2)OCO3)nncc1=O	-1	-47	-0.6	100
CCOC(=O)c1c(P(=O)(N2CCOCC2)N2CCOCC2)noc1N	0	41*	0.7	99
N#Cc1c(-c2ccco2)cc(-c2ccccc2)nc1N	116	-9	-0.1	102
COc1cc(OC)cc(-c2nnc(SCc3cccc(S(=O)(=O)N(C)C)c3)o2)c1	0	-15	-0.4	112
OCCSc1n[nH]c(-c2ccccc2)n1	-38	6	0.15	100
O=c1[nH]c(-c2ccco2)nc2sc3c(c12)CCCC3	i	.	-0.3	103
O=C(NC1CCN(Cc2ccccc2)CC1)c1ccc(Cn2c(=O)c3ccccc3n(Cc3ccc(F)cc3)c2=O)cc1	.	.	.	104
CN1C(=O)C2C=CC=CC2NC1=S (stereo not drawn)	44	-73	0.5	87*
CC(C)(C)c1cc(CCC#N)cc(C(C)(C)C)c1O	-4	-7	0.15	105
Cc1c(CCNC(=O)c2cc(S(=O)(=O)N(C)C)c(Cl)cc2Cl)c2ccccc2n1C	.	-11	0.25	89*
